# Experimental data taken from PubChem BioAssay AID624116 (National Center for Advancing Translational Sciences (NCATS), 2012).
# Records with an inconclusive call do not appear. Where a call stands in place of a potency, no number is given. The source made the active and inactive calls. Calls follow the shape of the dose curve; as a rule, active = well fitted activation curve with a large enough effect; inconclusive = small, poorly fitted or top-dose-only effect; inactive = no such curve, though single readings can be large or run the other way.
# Experiment: qHTS Assay for Rab9 Promoter Activators: Hit Validation Using Renilla Luciferase Read-Out for Rab9
# Conditions: Huh7 Rab9 promoter Renilla luciferase reporter, 24 h; series mostly up to 76.9 µM
# Source text: Niemann Pick Type C (NPC) is a rare neurodegenerative lipidosis that is characterized by lipid storage in the endosomal/lysosomal system. Treatment modalities for this devastating disease are currently non-existent due to the severe obstacles associated with accessing the central nervous system with proteins or genes. The majority of mutations causing NPC disease are missense mutations that are distributed throughout the length of the NPC1 protein, with the most prevalent being the I1061T allele. Although NPC1 mutant proteins may be functional, they are typically trapped in the ER due to misfolding. […] We have developed and optimized a cell based renilla luciferase reporter assay in 1536 well format for the identification of up-regulators of the mutant Rab9 promoter. This assay presents data on the validation of hits from the primary screen, which used a firefly luciferase read-out. NIH Chemical Genomics Center [NCGC] NIH Molecular Libraries Probe Production centers Network [MLPCN] MLPCN Grant: MH089375 Assay Submitter (PI): Yiannis A. Ioannou
# Huh7 cells stably expressing NPC promoter-luciferase will be seeded at 1,500 cells/well in 5 uL in 1,536-well white opaque plates with 23 nL/well of compound in DMSO solution. The assay plates will be incubated at 37 deg C for 24 hours, after which 3 uL/well BriteLite plus luciferase detection reagent mixture (Perkin Elmer) will be added. Luminescence signal will be measured in a ViewLux plate reader (Perkin Elmer) after a 10 minute incubation at the room temperature.
# Potency is read from the fitted curve at half-maximal effect.
row,Structure (SMILES),Potency
1,CCN(Cc1nc2cc(Cl)ccc2c(=O)[nH]1)C(=O)C1CC(=O)N(c2cccc3ccccc23)C1 (stereo not given),inactive
2,COC(=O)c1sccc1NC(=S)OC,inactive
3,CCN(CC(=O)N(CC(C)C)c1c(N)n(CC(C)C)c(=O)[nH]c1=O)Cc1nc2ccccc2c(=O)[nH]1,inactive
4,CCC(=O)N1c2ccccc2NC2=C(C(=O)CCC2)C1c1ccc(N(C)C)cc1 (stereo not given),inactive
5,NC(=O)C(=O)NN=C1C2CC3CC(C2)CC1C3,inactive
6,COCCNC(=O)Cn1nc(-c2ccccc2)c2ccccc2c1=O,inactive
7,COc1ccc(-n2cc(-c3ccc(Cl)cc3)[nH]c2=S)cc1,inactive
8,CC1CCCN(S(=O)(=O)c2ccc(C(=O)Nc3nnc(-c4ccncc4)o3)cc2)C1 (stereo not given),inactive
9,COCCSc1ncnc2c1oc1nc3c(cc12)COC(C)(C)C3,inactive
10,COc1ccc(/C=C\C(=O)c2c(O)ccc3c(C)cc(=O)oc23)cc1OC,inactive
11,S=C1NCN(CCc2ccccc2)CN1Cc1ccccc1,inactive
12,COc1ccccc1CNC(=O)COc1ccc(C)cc1,inactive
13,COc1ccc(C(c2nnnn2CCc2ccccc2)N2CCN(C3CCCC3)CC2)cc1 (stereo not given),13 µM (active)
14,O=C(CCc1cccc(Cl)c1)NC1CCCN(Cc2ccccc2F)C1 (stereo not given),inactive
15,O=C(NC1CCCC1)C(c1ccc(F)cc1)N(C(=O)c1csnn1)c1ccccc1 (stereo not given),inactive
16,COc1ccc(NC(=O)CN(C)C(=O)c2ccc(=O)[nH]c2)cc1,inactive
17,O=C(NC(=S)Nc1ccc(CN2CCCCC2)cc1)c1cc2ccccc2o1,inactive
18,Cc1ccccc1NC(=O)Cc1nc(COC(=O)CC(C)c2ccccc2)cs1 (stereo not given),inactive
19,CC(=O)NC(=S)Nc1ccc2oc(-c3cc(F)c(F)cc3Cl)nc2c1,inactive
20,CC(=O)Nc1nnc(SCC(=O)NCCOc2ccccc2)s1,inactive

row,Structure (SMILES),Potency
1,O=C(/C=C/c1ccco1)NCC1OCCc2ccccc21 (stereo not given),inactive
2,COc1ccc(-n2c(N)c(C(=O)NCc3ccco3)sc2=S)cc1,inactive
3,O=C(COc1ccccc1F)Nc1ccc(-c2nc3ccccc3s2)cc1,inactive
4,Cc1ccc(C(=O)c2cncc(Br)c2)cc1,inactive
5,O=C(CSc1nnc(Cc2cc(=O)[nH]c(=O)[nH]2)n1-c1ccc(Cl)cc1)NC1CCCC1,inactive
6,COc1ccc([N+](=O)[O-])cc1COc1ccc2c(-c3ccccc3)cc(=O)oc2c1,3.28 µM (active)
7,CCCCn1c(CCNC(=O)c2cccs2)nc2ccccc21,inactive
8,CCC1CCCCN1CCCNC(=O)c1ccc2nc(N3CCCCC3)sc2c1 (stereo not given),inactive
9,COc1ccc(/C=C\c2onc(C)c2S(=O)(=O)N2CCC(C(=O)NCCC(C)C)CC2)cc1,inactive
10,COc1ccc2oc(=O)c(C(=O)NC(C)c3ccccc3)cc2c1 (stereo not given),inactive
11,CCOc1ccc(CNC(=O)C2CCCN(S(C)(=O)=O)C2)cc1OC (stereo not given),inactive
12,CCCOP(=O)(c1ccc(N(C)C)cc1)C(O)c1cccnc1 (stereo not given),inactive
13,O=C(NNC(=O)C1COc2ccccc2O1)c1ccccc1O (stereo not given),inactive
14,COC(=O)CSc1nc2cc3c(cc2cc1C#N)OCO3,inactive
15,NCCOc1ccccc1-c1ccccc1,inactive
16,N#C/C(=N\Nc1ccc(Cl)cc1)C(=N)N1CCCCC1,inactive
17,Cc1ccc(C#N)c(SCC(=O)Nc2nccs2)n1,inactive
18,O=C(CCCOc1ccc(Cl)cc1)N1CCCCC1,inactive
19,COC(=O)c1cn(NC(=O)C2CCCCC2)c(=O)c2ccccc12,inactive
20,Cc1c(C(O)CN2CCN(Cc3ccc4c(c3)OCO4)CC2)c2ccccc2n1C (stereo not given),inactive
